sPLA2-III inh = Inhibits HGIII-sPLA2 liposome hydrolysis, primary screen; QFRET BODIPY PC-A2 liposome hydrolysis, fluorescence; inhibition, % at 12.2 µM; 0.56% of 370,000 active;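 active means inhibition above mean plus 3 SD of compounds lying within the high and low control bounds, cut at about 19% in these data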;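 further: 0% = median of test compound wells and 100% = no enzyme DMSO wells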
Target sequence (Q9NZ20 whole entry, looked up): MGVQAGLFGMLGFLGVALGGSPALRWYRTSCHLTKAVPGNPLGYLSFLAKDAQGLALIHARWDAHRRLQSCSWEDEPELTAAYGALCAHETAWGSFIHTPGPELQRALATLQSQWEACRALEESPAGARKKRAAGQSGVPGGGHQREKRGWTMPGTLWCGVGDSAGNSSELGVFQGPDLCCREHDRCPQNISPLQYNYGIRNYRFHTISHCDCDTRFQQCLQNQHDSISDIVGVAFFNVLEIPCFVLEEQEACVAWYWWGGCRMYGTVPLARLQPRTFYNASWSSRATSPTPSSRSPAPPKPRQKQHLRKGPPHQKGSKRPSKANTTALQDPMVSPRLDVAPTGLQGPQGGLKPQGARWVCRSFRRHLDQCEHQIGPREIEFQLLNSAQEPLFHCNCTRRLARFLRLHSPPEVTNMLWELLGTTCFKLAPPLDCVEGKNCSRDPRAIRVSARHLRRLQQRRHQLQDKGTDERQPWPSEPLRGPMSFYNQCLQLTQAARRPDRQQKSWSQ
AI-2 QS mod = modulators of Vibrio harveyi AI-2 quorum sensing system | Vibrio harveyi JMH597 AI-2 luminescence/OD600 ratio, 9 h; stronger effect = lower value; strain lacks LuxN and CqsS sensors; 0 = neutral-control median | activity change, % at 7.5 µM | 0.4% of 300,000 active | AID 2094; in the data active means activity change below about -75%, passing the limit was not always enough;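 further: luminescence divided by OD600 gain over 9 h not by final OD600 alone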
ARNT-TACC3 inh = ARNT/TACC3 interaction disruption. inhibition, % at 9.99 µM. AID 623870. Q9Y6A5. AlphaScreen His-ARNT PAS-B/GST-TACC3 binding, luminescence; TACC3 fragment carries E629A point mutation. 0.66% of 390,000 active;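 active means mean inhibition of replicates at least 50% and at least half of replicates each reaching 50%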;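 further: 0% = complete ARNT plus TACC3 wells and 100% = ARNT alone without TACC3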
Rin1-Abl PPI inh = blocks binding of human Rin1 to Abl | AID 588664 | 0.4% of 360,000 active | inhibition, % at 7.35 µM | P00519+Q13671 | TR-FRET Rin1/Abl binding, biochemical; in the data active means inhibition above about 5%, passing the limit was not always enough
AlphaScreen ctr = interferes with AlphaScreen signal, flagging false ARNT-TACC3 hits. shares compounds with ARNT-TACC3 inh. His-ARNT PASB-GST AlphaScreen artifact counter-screen, luminescence. AC50, µM (doses to about 68 µM), without a hit: at the highest dose activity change, negative = signal decrease. 50% of 1,200 active. AID 651705;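 active means every separate test run was called active for a drop in luminescence, with AC50 within twice the top valid dose, actives reach about 71 µM in these data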
* marks the source's active call; other numbers are inactive results; ? = inconclusive; . = no result given; + = active, no number; [ ] = dose if it differs, or a comment. Compounds with a hit are over-represented: about 1.5% of the library has one in this group of screens.

SMILES	sPLA2-III inh	AI-2 QS mod	ARNT-TACC3 inh	Rin1-Abl PPI inh	AlphaScreen ctr
c1ccc(-c2nnc(-c3ccccn3)nc2N2CCC(C3CCCCC3)C2)cc1 (stereo not drawn)	.	.	.	.	5.3µM*
CCOc1cc(/C=C2\SC(=N)N(c3nccs3)C2=O)ccc1OCCN1CCOCC1	-33	20	51*	-2	70µM*
Cc1ccc(S(=O)(=O)/N=C2\C=C(Nc3ccc(O)cc3)C(=O)c3ccccc32)cc1	.	.	54*	-2	5.2µM*
O=C(O)c1cccc(OCCN2CCCC2=O)c1	2	17	-2	2	.
O=S(=O)(c1ccccc1)c1nc(-c2ccco2)oc1Nc1ccccc1	5	8	+	-4	62µM*
S=c1[nH]ncn1/N=C/c1ccco1	-4	.	.	-4	.
Oc1c(C(c2ccc(Cl)cc2)N2CCCC2)cc(Cl)c2cccnc12 (stereo not drawn)	18	-121*	55*	1	6.5µM*
CC(C)NC(=O)Nc1ccc2c(c1)C(=O)N([C@@H](C)CO)C[C@H](C)[C@@H](CN(C)C)OCCCC[C@H](C)O2	.	.	109*	.	-1%[42 µM]
c1ccc(-c2nc3cc4ccccc4cc3[nH]2)nc1	5	26	15*	0	-36%
O=C(O)CSc1c(O)c2ccccc2[nH]c1=O	2	11	60*	6	-10%
OCC1CCN(c2nc(-c3ccccn3)nnc2-c2ccccc2)CC1	.	.	.	.	2.8µM*
COc1ccc(S(=O)(=O)Nc2ccc3c(c2)C(=O)N([C@H](C)CO)C[C@H](C)[C@@H](CN(C)S(=O)(=O)c2ccc(C)cc2)OCCCC[C@H](C)O3)cc1	.	.	5	.	.
C/C=C/c1ccc([C@H]2[C@@H](CNC(=O)CC)N(Cc3ccccn3)[C@H]2CO)cc1	.	.	47*	.	-15%[42 µM]
CNCc1cn2cc(Cl)ccc2n1	18	41	67*	-3	-8%
CC(C)NC(=O)Nc1ccc2c(c1)C(=O)N([C@H](C)CO)C[C@@H](C)[C@H](CN(C)C(=O)Nc1ccccc1)OCCCC[C@@H](C)O2	.	.	12	.	.
Cc1ccc(NC(=O)CSc2nnc(-c3cccnc3)o2)c(C)c1	10	6	-5	3	.
C[C@H](CO)N1C[C@H](C)[C@@H](CN(C)Cc2ccccc2)Oc2cc(C#CC3CC3)ccc2S1(=O)=O	.	.	0	.	.
Cc1noc(C)c1S(=O)(=O)N(C)C[C@H]1OCCCC[C@H](C)Oc2ccc(NC(=O)Cc3ccccc3)cc2C(=O)N([C@H](C)CO)C[C@@H]1C	.	.	1	.	.
C[C@@H]1CN([C@@H](C)CO)C(=O)c2cccc(NC(=O)c3ccncc3)c2O[C@@H]1CN(C)Cc1ccc(Cl)c(Cl)c1	.	.	0	.	.
COc1c(O)cccc1/C=N/NC(=O)Cn1ccnc1C	2	18	61*	-5	-25%
O=C(N[C@H]1CC[C@@H](CCNC(=O)C2CCCC2)O[C@H]1CO)c1ccncc1	.	.	3	.	.
O=C(C[C@@H]1C[C@@H]2c3cc(NC(=O)Nc4ccc(C(F)(F)F)cc4)ccc3O[C@@H]2[C@H](CO)O1)NC1CCCCC1	.	.	-11	.	.
Cc1ccnc(SCc2cc(=O)c(OC(=O)c3ccc([N+](=O)[O-])cc3)co2)n1	16	.	.	.	.
O=C(Nc1nc(-c2ccccn2)cs1)C12CC3CC(CC(O)(C3)C1)C2	-3	37	71*	3	62µM*
Cc1ccccc1CS(=O)(=O)Cc1ccc(C(=O)NCc2ccccn2)o1	-3	12	53*	2	-13%
SMILES	sPLA2-III inh	AI-2 QS mod	ARNT-TACC3 inh	Rin1-Abl PPI inh	AlphaScreen ctr
O=S(=O)(N[C@H]1CC[C@H](CCn2cc(-c3ccccn3)nn2)O[C@H]1CO)c1cccc(Cl)c1	.	.	63*	.	55µM*
Cc1ccc(S(=O)(=O)Nc2ccc3c(c2)C(=O)N([C@@H](C)CO)C[C@H](C)[C@H](CN(C)Cc2ccncc2)OCCCC[C@H](C)O3)cc1	.	.	3	.	.
O=C(Nc1nnc(SCc2ccc(F)cc2)s1)c1ccccn1	-1	70	79*	0	17µM*
CCCOc1ccc(/C=N/Nc2cc(N3CCOCC3)ncn2)c(O)c1	15	18	58*	-1	-27%
COc1ccccc1C(=O)Nc1ccc2c(c1)nc1n2CCN(Cc2ccccc2)C1	-10	21	12	1	.
COc1ccc(-c2cnc3c(c2)C(=O)N([C@@H](C)CO)C[C@@H](C)[C@@H](CN(C)Cc2cccnc2)O3)cc1	.	.	85*	.	-5%[38 µM]
CO[C@@H]1CN(C)C(=O)c2ccc(NC(=O)C3CCCC3)cc2OC[C@H](C)N(CCC(F)(F)F)C[C@H]1C	.	.	-5	.	.
COCCn1c2nc(=O)n(-c3ccccc3)c(=O)c-2nc2ccccc21	-205	.	.	-1	.
O=c1[nH]c(Nc2ccc(F)cc2)cc2ccccc12	-2	30	38	1	.
O=S(=O)(N[C@@H]1CC[C@H](CCn2cc(-c3ccccn3)nn2)O[C@H]1CO)c1cccc(Cl)c1	.	.	69*	.	34µM*
O=c1cc(C(F)(F)F)nc(-n2[nH]c3c(c2=O)CCCC3)[nH]1	-16	29	56*	0	-23%
Cc1cccc(OCCNc2cc(N3CCN(C)CC3)ccc2[N+](=O)[O-])c1	-7	19	2	-4	.
O=C(O)c1ccc(NCc2cccnc2)cc1	5	19	-6	-1	.
Cc1noc(C)c1NC(=O)Nc1ccc2c(c1)C(=O)N([C@H](C)CO)C[C@@H](C)[C@H](CN(C)Cc1ccc(C(=O)O)cc1)O2	.	.	-3	.	.
CCNC(=O)[C@@H]1[C@@H](CO)[C@@H]2Cn3c(ccc(-c4ccc(F)cc4)c3=O)[C@H]1N2Cc1ccccc1F	.	.	-7	.	.
COc1ccccc1-c1cnc2c(c1)C(=O)N([C@@H](C)CO)C[C@H](C)[C@@H](CN(C)Cc1cccc(F)c1)O2	.	.	3	.	.
Cc1nc(Nc2ccc(C(=O)O)cc2)nc(Nc2ccc(C(=O)O)cc2)c1[N+](=O)[O-]	-3	24	64*	-1	9.4µM*
O=C(c1ccccc1)c1ccc2nc(-c3ccc(NC(=O)c4ccccc4Br)cc3)[nH]c2c1	-14	40	-4	-3	.
Oc1c(C(c2ccccc2Cl)N2CCCC2)ccc2cccnc12 (stereo not drawn)	16	?	74*	4	8.4µM*
O=C(C[C@H]1C=C[C@@H](NC(=O)Nc2ccc3c(c2)OCO3)[C@H](CO)O1)NCc1ccc(Cl)cc1	.	.	24*	.	-16%[42 µM]
COc1cccc(/C=N/NC(=O)c2ccc3nc[nH]c3c2)c1O	-16	13	63*	-2	-20%
C[C@H]1CN([C@@H](C)CO)S(=O)(=O)c2ccc(-c3cccc(C#N)c3)cc2O[C@H]1CN(C)Cc1cccc(F)c1	.	.	-2	.	.
COc1ccc(NC(=O)c2c(NC(=O)CNCc3ccco3)sc3c2CCC3)cc1	-9	-5	-9	-1	.
Cc1ccc(C)c(N=Nc2ccc(O)c3ncccc23)c1	3	34	23	0	.
CCN(CC)S(=O)(=O)c1ccc(NN)nc1	-8	30	56*	2	45µM*
Cc1noc(C)c1NC(=O)Nc1ccc2c(c1)C(=O)N([C@@H](C)CO)C[C@@H](C)[C@@H](CN(C)S(=O)(=O)c1ccccc1)OCCCC[C@@H](C)O2	.	.	2	.	.
Cc1ccc(C2CC(c3ccc(Cl)cc3)=NNC2=O)cc1 (stereo not drawn)	1	-73	2	-1	.

Compound activity from PubChem.
